The term inhibition denotes the share of the control response that was lost under treatment.

Structures are written as SMILES. Values without a mark were called inactive. How the calls were made is not given here.

Pantothenate synthetase (Mycobacterium tuberculosis (strain ATCC 25618 / H37Rv)), sequence (P9WIL5 whole entry, looked up): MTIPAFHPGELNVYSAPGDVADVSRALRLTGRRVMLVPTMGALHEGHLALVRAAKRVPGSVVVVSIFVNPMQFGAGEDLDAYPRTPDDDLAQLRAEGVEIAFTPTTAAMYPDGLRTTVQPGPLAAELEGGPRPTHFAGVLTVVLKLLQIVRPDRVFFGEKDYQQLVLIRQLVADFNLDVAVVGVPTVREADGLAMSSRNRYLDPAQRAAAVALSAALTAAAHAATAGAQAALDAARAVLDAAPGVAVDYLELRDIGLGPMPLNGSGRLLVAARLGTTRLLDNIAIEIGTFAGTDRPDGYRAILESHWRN

This assay addresses Pantothenate synthetase (Mycobacterium tuberculosis (strain ATCC 25618 / H37Rv)) (UniProt P9WIL5). Put plainly: Recombinant Mtb pantothenate synthetase (PanC) inhibitors, coupled enzyme, confirmatory (AID 375).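 Further: 0% = full reaction with vehicle and 100% = no enzyme background.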 To be noted: coupled enzyme assay; at 10 µM, active compounds read high.
For the compound `CCOC(=O)c1nnc(-c2ccccc2)o1`, the inhibition is 2%.
As for `O=C(CC(Cc1ccccc1)C(=O)O)NCCc1ccc2c(c1)OCO2` (configuration not stated), the inhibition was 1%.
The same measure for `Cc1ccc(Cl)cc1N1CCN(C(=O)c2cn(C)c(=O)c3c2c2ccccc2n3C)CC1`: 3%; for `CC(Oc1ccc2oc(-c3ccccc3)c(C(=O)O)c2c1)C(=O)O` (configuration not stated): 0%.
The figure for `Cc1cc(C(=O)Nc2c(C)n(C)n(-c3ccccc3)c2=O)c(C)o1` is 0%.
On to `CCN(CC)c1ccc2c(C)c(-c3ccc(N)cc3)c(=O)oc2c1`, for which the inhibition is 10%.
As for `Cc1ccc(S(=O)(=O)N2CCOCC2)cc1C(=O)Nc1nc(-c2cccnc2)cs1`, the inhibition is 0%.

Values taken from PubChem BioAssay.
